From ChEMBL document CHEMBL3988442, “University of Dundee, Small-Polar-MMV Screening Library” (2021)
Hit rate of the full screen: of about 38,000 compounds, about 1,200 (3.2%) showed an effect of 50% or more. The median lay at about -58%. This is one part of a sample in which strong results are shown more often than they occur.

What follows are compounds tested on Plasmodium falciparum (assay: Calibr Malaria Delayed Death Assay SOP). Conditions: concentration 4.99e-06 (unit not given; other assays of the set use mol/L).
Format: functional, organism-based
Parameters: scale not given: in the data most compounds retested in dose-response had high values

| SMILES | Percent Effect [%] |
| --- | --- |
| CCN1CCN(c2ccc(F)cc2C(C)NCc2ccccn2)CC1 (stereo not drawn) | 85.11 |
| CCn1cc(Br)c(C(=O)NCc2ccccc2)n1 | -62.24 |
| CN(Cc1cc2cc(F)ccc2[nH]1)c1cc(C2CCCNC2)ncn1 (stereo not drawn) | 83.71 |
| COCCCN(C)C1CCCN(Cc2noc(C3CC3)n2)C1 (stereo not drawn) | -38.52 |
| Cc1sc(CS(C)(=O)=O)nc1-c1ccc(Cl)cc1 | -81.11 |
| Cc1c(C)c(C)c2[nH]c(-c3cn(C4CCNCC4)nn3)nc2c1C | 30.06 |
| Fc1ccc(OCCCN2CCCC(Cn3cncn3)C2)cc1 (stereo not drawn) | -24.19 |
| Cc1cccc2c1ccn2CC(=O)NC[C@@H]1CCCN2CCCC[C@H]12 | 70.06 |
| COc1ccc(Cn2nnnc2SCC2CCCN(C)C2)cc1 (stereo not drawn) | 58.9 |
| Cc1cc(N(Cc2ccccc2F)C2CC2)n2nc(C(F)(F)F)nc2n1 | -0.7756 |
| CN(C)C(=O)Cc1ccc(-c2cccc3c2CCNC3)cc1 | -89.76 |
| CC(=O)NCC1CCCN(Cc2nc(Cc3ccccc3F)no2)C1 (stereo not drawn) | -62.96 |
| CN1CCCN(c2ccc(F)cc2CNC(=O)c2ccsc2)CC1 | 59.32 |
| Cl.NC(C(=O)N1CCSc2ccccc2C1)c1ccccc1 (stereo not drawn) | 59.31 |
| Cn1cc(CN2CCCC(CCc3ccc(F)cc3)C2)cn1 (stereo not drawn) | 73.58 |
| COCc1cc(CNCc2c(C)n(CC(C)C)c3ccccc23)n[nH]1 | -32.81 |
| Cc1ccc(OCC(=O)NC2CCN(S(C)(=O)=O)CC2)cc1 | -121.3 |
| COC[C@@]12CCO[C@@H]1CCN(C(=O)Cc1ccc(C)cc1)C2 | -64.19 |
| Cc1ccccc1CN(Cc1ccc(S(C)(=O)=O)cc1)CC(C)C | -26.42 |
| O=C(c1c(O)cnc2ccccc12)N1CCCSCC1 | -75.93 |
| CS(=O)(=O)c1ccccc1-n1cc(NC(=O)CC2C=CCC2)cn1 (stereo not drawn) | -87.45 |
| CCS(=O)(=O)N1CCCn2c(nc(CN3CCCC3)cc2=O)C1 | -41.77 |

| SMILES | Percent Effect [%] |
| --- | --- |
| N#Cc1ccc(N2CCCC3(CCN(c4cccnc4)CC3)C2)cc1.O=C(O)C(F)(F)F | -71.51 |
| CC(C)(C)c1ncc(CNc2ccccc2SCCC(N)=O)s1 | -73.84 |
| CCn1cc(CN2CCCN(C3Cc4ccccc4C3)CC2)c(C)n1 | -9.026 |
| Cc1ccc(S(=O)(=O)N2CCC(S(=O)(=O)c3nncn3C)CC2)cc1C | -38.79 |
| Cn1cc(C2CC(=O)NC23CCN(C(=O)NC2CC2)CC3)cn1 (stereo not drawn) | -54.83 |
| CCN(CC)S(=O)(=O)c1ccc(CNC(=O)N2CCC(C#N)CC2)cc1 | -96.87 |
| Clc1cccc(C(NCc2ncc[nH]2)c2ccccn2)c1 (stereo not drawn) | 86.37 |
| O=C(O)C1(O)CCN(c2ccnc3c(C(F)(F)F)cccc23)CC1 | -178.3 |
| CCOc1ncccc1CNC(=O)c1cc(C)on1 | -34.12 |
| CCSc1ncc(CN2CCC(O)(CN3CCOCC3)C(C)(C)C2)cn1 (stereo not drawn) | 16.41 |
| O=C(COc1coc(CN2CCCC2)cc1=O)Nc1ccc(Cl)c(Cl)c1 | -65.99 |
| O=C(CCn1ccc2cc(Br)ccc21)NC[C@@H]1CCCN2CCCC[C@H]12 | 65.78 |
| CN(C)c1nccc(N2CCO[C@H]3CN(Cc4ccsc4)C[C@H]32)n1.O=C(O)C(F)(F)F | 68.45 |
| CC(C)(C(=O)NCC1CCN(Cc2cccnc2)C1)c1ccccc1 (stereo not drawn) | 51.87 |
| COc1cc(-c2cccc3c2OC(CN)C3)ccc1O (stereo not drawn) | 37.76 |
| Cc1nc(CCNC(=O)NCC(c2ccco2)N(C)C)cs1 (stereo not drawn) | -71.79 |
| Cn1nc(CNC(=O)C2CCN(S(C)(=O)=O)CC2)cc1C1CC1 | -29.39 |
| NC(=O)c1c(SCCN2CCCCC2)sc2c(O)cc(=O)[nH]c12 | 1.518 |
| CN1CCC(N(C)CCC(=O)N2CCC(CCc3ccccc3)CC2)C1 (stereo not drawn) | 17.74 |
| O=C(NCCc1cnccn1)c1cccc(S(=O)(=O)NC2CCOC2)c1 (stereo not drawn) | -80.94 |
| CCn1nc2c(cc1=O)CN(Cc1nc(CCOC)no1)CC2 | -158.3 |
| CCC1C(=O)NCCN1c1ccnc(C(C)(C)C)n1 (stereo not drawn) | -75.62 |

| SMILES | Percent Effect [%] |
| --- | --- |
| COc1ccc(CN(C)CCS(=O)(=O)c2ccc(Cl)cc2)cc1OC | -60.68 |
| CC(=O)N(C)C(c1cccc(F)c1)c1ccccn1 (stereo not drawn) | -75.26 |
| COc1cc(N2CC[C@H](O)[C@@H]2Cc2ccccc2)ncn1 | -143.1 |
| COc1ccc(OC)c(CN2CCC(c3cc(O)nc(C)n3)C2)c1 (stereo not drawn) | -6.514 |
| Cc1cc(NC(=O)CN(c2ccccc2)C(C)C)on1 | -10.54 |
| CCn1cc(-c2nn3c(C(C)C)nnc3s2)c(C)n1 | -104 |
| CC(C)(C#N)c1ccccc1CN(CCO)Cc1ccsc1 | -17.47 |
| COc1ccccc1C1CC(=O)Nc2c1c(=O)[nH]n2C(C)C (stereo not drawn) | -127.8 |
| CN(CCOCC1CC1)C(=O)Nc1ccc([S+](C)[O-])cc1 (stereo not drawn) | -126.1 |
| CC(=O)c1cn(CCC(=O)Nc2c3c(nn2C)CSC3)c2ccccc12 | 26.69 |
| NC1CCCCN(Cc2cc(C3CCCCC3)no2)C1 (stereo not drawn) | 62.41 |
| Cc1cc(F)c(S(=O)(=O)Nc2ccn(CCC#N)n2)cc1F | -82.35 |
| CC(C)[C@@H]1CN(CCOc2ccccc2)C[C@H]1NS(=O)(=O)N(C)C | 40.07 |
| CCOCC1CN(CC2CC2)Cc2nn(C)cc21.O=C(O)C(F)(F)F (stereo not drawn) | -95.19 |
| O=C(Nc1cc(C(F)(F)F)c[nH]c1=O)C1CCCO1 (stereo not drawn) | -102.8 |
| Cc1nc(NCCC23CCCN2CCC3)cc(C2CCCNC2)n1 (stereo not drawn) | -30.47 |
| CCOc1cccc(CNc2ccccc2OC)c1O | -50.26 |
| CN(C)C(=O)c1cnc2n1CCN(Cc1cccc(C#N)c1)C2.O=C(O)C(F)(F)F | -58.91 |
| O=C(NCC(O)c1ccc(Cl)c(F)c1)NC1CC=CC1 (stereo not drawn) | -17.82 |
| O=C(Cc1cccs1)N1CCn2cc(Cn3cccn3)nc2C1.O=C(O)C(F)(F)F | -86.13 |
| O=C(c1ccc[nH]1)N1CCOCC2(CCN(C3CCOCC3)C2)C1 (stereo not drawn) | -29.73 |
| O=C(c1ccnc(CC2COc3ccccc3C2)c1)N1CCCC1 (stereo not drawn) | -41.96 |

| SMILES | Percent Effect [%] |
| --- | --- |
| Cc1nonc1C1CCCN1Cc1ccc(C(=O)Nc2nccs2)cc1 (stereo not drawn) | -15.94 |
| Cc1cc(N2CCC(NC(=O)CCc3ccco3)CC2)nc(C)n1 | -35.38 |
| COCc1noc(Cn2c(C3CC3)nc3ccccc32)n1 | -91.38 |
| O=C(O)C(F)(F)F.O=C(O)C(F)(F)F.c1csc(CN2CC3(CCN(Cc4ccsc4)C3)C2)n1 | -42.12 |
| CCC(OC)C(=O)NCc1cc2n(n1)CCCN(C1CCCCC1)C2 (stereo not drawn) | -16.19 |
| O=C(c1cscn1)N1CCCCC1c1nc2cc(F)ccc2[nH]1 (stereo not drawn) | -66.74 |
| CN1CCCC(CNS(=O)(=O)N2CCc3ccccc3C2)C1 (stereo not drawn) | 77.6 |
| CC(C)CC(Cc1cccc(Br)c1)C(=O)O (stereo not drawn) | -132.5 |
| Cc1nc(CN2CCCn3c(nc(Cn4cncn4)cc3=O)C2)cs1.O=C(O)C(F)(F)F | -37.93 |
| Cc1cccc(CN2C(=O)C[C@H]3[C@@H]2CCN3Cc2ccccn2)n1.O=C(O)C(F)(F)F.O=C(O)C(F)(F)F.O=C(O)C(F)(F)F | -25.52 |
| Cl.Cl.Fc1ccc2c(c1)C1(CCNCC1)CC2NC1CC1 (stereo not drawn) | 82.19 |
| CN1CCN(Cc2ccc(F)cc2)Cc2cccnc21 | -11.04 |
| CC(C)(C)c1noc(CCC(=O)N2CCN(Cc3ccc(Cl)s3)CC2)n1 | -118.6 |
| COc1ccc(C[C@@H]2CC[C@H](CN(C)C3CCN(C)CC3)O2)cc1 | 49.48 |
| CC(C)Cn1c(=O)n(CCn2cc(Cl)cn2)c2cc(C(=O)O)cnc21 | -13.68 |
| CCN1CCCC(C)(C(=O)NCc2nccn2Cc2ccccc2)C1 (stereo not drawn) | 29.31 |
| Cn1cc(CN2CCC(CCC(=O)NCc3ccc(F)cc3)CC2)cn1 | -110.1 |
| Cc1ccc(CNCc2c(C(C)C)nn(C)c2N2CCOCC2)s1 | 43.54 |
| CC(C)(NCc1ccc(C#N)cc1)c1ccc2c(c1)OCO2 | -3.807 |
| CS(=O)(=O)N1CCO[C@@H]2CN(C(=O)C3CCOC3)CC[C@@H]2C1 (stereo partly drawn) | -33.97 |
| COCC1CC2(CCN(Cc3nccs3)CC2)CN1Cc1ccccn1.O=C(O)C(F)(F)F.O=C(O)C(F)(F)F.O=C(O)C(F)(F)F (stereo not drawn) | -3.583 |
| Cn1ccnc1CN1CCC(F)(F)C2(CCN(c3cccnc3)C2)C1.O=C(O)C(F)(F)F.O=C(O)C(F)(F)F (stereo not drawn) | 58.45 |

| SMILES | Percent Effect [%] |
| --- | --- |
| Cc1cc(OC(F)F)c(C(=O)N2CCC(N(C)C)CC2)s1 | -15.44 |
| CNc1nc2ncc(Cl)cc2cc1C#N | -168.4 |
| CN(Cc1ccco1)C[C@H]1OC[C@@H]2CCN(Cc3ccsc3)C[C@@H]21.O=C(O)C(F)(F)F.O=C(O)C(F)(F)F | 65.82 |
| CC[C@]12CN3C[C@](CC)(CN(C1)C3c1[nH]c(=O)[nH]c(=O)c1C)C2=O (stereo partly drawn) | -91.51 |
| Cc1cc(C)n(CC(C)NCCN2CCc3ccccc32)n1 (stereo not drawn) | 52.4 |
| CCc1nc(CN2CCCN(C(=O)CCOC(C)C)CC2)cs1 | -60.5 |
| CN(C)CCn1c(=O)n(C)c(=O)c2ccccc21.Cl | -12.02 |
| O=C(O)C(F)(F)F.O=C(O)C(F)(F)F.c1cnc(N2CCCC3(CCN(c4ncccn4)C3)C2)nc1 (stereo not drawn) | -228.4 |
| CCOc1ccc(Cl)cc1C(C(=O)O)N1CCCC1 (stereo not drawn) | -0.3366 |
| CN1CC2(CCN(c3ncnc4c3CCNC4)CC2)OC1=O | -26.92 |
| COc1ccc(CNc2nc(N3CCOCC3)ns2)cc1 | -61.76 |
| O=C(c1occc1CN1C(=O)Cc2ccccc21)N1CC(O)C1 | -91.69 |
| O=C(O)C(F)(F)F.O=C(O)C(F)(F)F.O=C(c1c[nH]cn1)N1CCC(F)(F)C2(CCN(c3ccccn3)C2)C1 (stereo not drawn) | -115.9 |
| COc1cccc(Cn2ncnc2CNC(C)=O)c1 | -17.74 |
| OCCOc1ccccc1CN1CCCC(O)(CO)C1 (stereo not drawn) | -48.41 |
| COCC1CCN(S(=O)(=O)NCC2COc3ccccc3C2)CC1 (stereo not drawn) | -101 |
| COc1ccccc1S(=O)(=O)NCC(c1cccn1C)N(C)C (stereo not drawn) | 10.47 |
| Cc1cc(C)n(Cc2ccc(-c3noc(C(=O)NCCO)n3)cc2)n1 | -66.65 |
| C=C(C)CNCC1(O)CCCN(Cc2ccc(F)c(F)c2)C1=O (stereo not drawn) | -91.62 |
| COc1ccccc1CN1CCCC(n2cccn2)C1 (stereo not drawn) | 31.44 |
